According to PubChem BioAssay (NCATS):
Results filed as inconclusive are left out. The source made the active and inactive calls. Calls come from the whole dose curve; as a rule, active = well fitted curve in the direction sought with a large enough effect; inconclusive = small, poorly fitted or top-dose-only effect, or another doubt; inactive = no such curve, though single readings can be large; an effect the other way counts as inactive or inconclusive.

Legend:
[1] = HPAF-II 12hr Apoptosis Induction qHTS against the NCATS CANVASS Library (AID 1347358)
In short: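 Caspase-3/7 activation by DEVD-substrate luminescence (Caspase-Glo 3/7, 15 min, room temperature) after a 12-hour compound exposure in 11 concentrations, of HPAF-II pancreatic cells seeded at 500/well in DMEM with 10% FBS.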

[2] = HEK293 24hr Apoptosis Induction qHTS against the NCATS CANVASS Library (AID 1347359)
In short: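 Caspase-3/7 activation measured as luminescence from the DEVD-based Caspase-Glo reagent, 15 min at room temperature, following 24-hour compound treatment of HEK293 cells.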

[3] = HPAF-II 18hr Apoptosis Induction qHTS against the NCATS CANVASS Library (AID 1347360)
In short: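 Apoptosis was scored as caspase-3/7 activity in HPAF-II pancreatic cancer cells treated 18 hours with an 11-point concentration series.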

[4] = HEK293 12hr Apoptosis Induction qHTS against the NCATS CANVASS Library (AID 1347361)
In short: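 Apoptosis in HEK293 was scored as caspase-3/7 luminescence following 12 h treatment with a compound concentration series in qHTS format.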

[5] = tested on: NAD(P)H diaphorase (Clostridium kluyveri); assay: Diaphorse counterscreen qHTS: Assay Interference Panel against the NCATS CANVASS Library (AID 1347362)
In short: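 Counterscreen for coupling-enzyme interference: resorufin fluorescence from resazurin/NADH turnover, read after 5 min at room temperature. Compounds were tested over an 11-point series after 15 min dark preincubation with diaphorase in PBS-Tween.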

[6] = molecular target: Luciferin 4-monooxygenase (Photinus pyralis) (UniProt P08659); assay: Firefly luciferase counterscreen qHTS: Assay Interference Panel against the NCATS CANVASS Library (AID 1347363); note: series mostly up to about 57 µM
Chain of Luciferin 4-monooxygenase (Photinus pyralis) (P08659 whole entry, looked up): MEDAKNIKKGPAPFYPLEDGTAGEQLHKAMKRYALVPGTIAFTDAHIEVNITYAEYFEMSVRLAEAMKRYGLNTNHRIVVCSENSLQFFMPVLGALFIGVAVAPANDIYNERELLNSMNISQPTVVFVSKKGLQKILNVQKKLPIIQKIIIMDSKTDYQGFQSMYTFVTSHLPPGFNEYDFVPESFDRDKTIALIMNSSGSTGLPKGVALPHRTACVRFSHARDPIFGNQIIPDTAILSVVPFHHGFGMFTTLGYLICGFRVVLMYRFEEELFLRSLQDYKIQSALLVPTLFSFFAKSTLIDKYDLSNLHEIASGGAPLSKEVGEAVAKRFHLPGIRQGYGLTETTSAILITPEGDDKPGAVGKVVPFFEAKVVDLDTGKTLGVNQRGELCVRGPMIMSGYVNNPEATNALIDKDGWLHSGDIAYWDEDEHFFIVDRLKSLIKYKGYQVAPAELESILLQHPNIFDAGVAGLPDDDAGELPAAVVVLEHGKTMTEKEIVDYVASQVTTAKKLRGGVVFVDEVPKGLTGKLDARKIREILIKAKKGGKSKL
From the text: Natural products and their derivatives continue to be wellsprings of nascent therapeutic potential. However, many laboratories have limited resources for biological evaluation, leaving their previously isolated or synthesized compounds largely or completely untested. To address this issue, the Canvass library of natural products was assembled (https://tripod.nih.gov/canvass), in collaboration with academic and industry researchers, for quantitative high-throughput screening (qHTS) across a diverse set of cell-based and biochemical assays. The pure (>85% purity by liquid chromatography/mass spectrometry [LC/MS]) Canvass library of 346 natural products were submitted by 45 academic laboratories and companies around the world. […] The library was formatted into 1536-well plates and evaluated in 50 qHTS (in an 11-pnt concentration series) bioassays with broad scope of disease-relevant mechanisms. The resulting data set from 50 different assays was then systematically analyzed to identify overall trends and specific natural products with interesting biological activities. […] The assay measures the relative levels of luminescence, to identify compounds that inhibit the activity of luciferase. […]
Luciferase Interference counterscreen protocol 1. […] Luminescence signal was acquired via the ViewLux plate reader (PerkinElmer) using a clear emission filter and a 2 second exposure, 2x binning settings.

[7] = KB-3-1 Cancer Cell Toxicity qHTS against the NCATS CANVASS Library (AID 1347366); note: series mostly up to about 46 µM; nearly all actives have a fitted effect of over 75% in size
In short: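 Seed KB-3-1 cells at 500/well in DMEM with 10% FBS, add compounds, incubate 72 hr at 37C and 5% CO2, then add CellTiter-Glo and read luminescence after 10 minutes.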

[8] = qHTS for ATAD5 Agonist screened against the NCATS CANVASS Library (AID 1347367);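 note: luciferase reporter driven by ATAD5 which rises upon DNA damage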
In short: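 Step one plated reporter cells and let them acclimate 5hr. Step two pinned compounds with MMS as positive and 0.46% DMSO as negative control. After 16hr incubation, fluorescence viability then luminescence were read.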

[9] = G06 Cancer Cell Toxicity qHTS against the NCATS CANVASS Library (AID 1347368); note: series mostly up to about 46 µM; nearly all actives have a fitted effect of over 60% in size
In short: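 Viability measured by CellTiterGlo ATP luminescence after 72 hr at 37C, 5% CO2. Canine G06 glioma cells plated at 500/well. Compounds tested as 11-point qHTS titrations.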

[10] = qHTS for ATAD5 Antagonist screened against the NCATS CANVASS Library (AID 1347370);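 note: HEK293T cells carrying an ATAD5 luciferase reporter co-treated with 10 µM 5-fluorouridine; series mostly up to about 46 µM; nearly all actives have a fitted effect of over 65% in size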
In short: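 Compounds (11-point) co-dosed with 10 µM 5-FUrd for 16 h at 37 °C onto HEK293T-ATAD5 luciferase reporter cells. Viability measured by CellTiter-Fluor fluorescence, then ATAD5 reporter signal by luminescence.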

Measured: outcome

NCCc1ccc(O)cc1
inactive: all assays above
